# Measured values taken from PubChem BioAssay (NCI).
# This is part of a sample that, as a whole, favours compounds with a hit. Of some 83,000 tested, about 20% had one in any assay.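 How to read the values: 0–100, growth inhibition (40 = 60% inhibited); 0, no net growth; -100 to 0, cell death (-40 = 40% of starting cells died; -100 = all dead).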 Unmarked numbers belong to inactive results. Active and inactive are the calls of the source. How the source made its calls: active means growth percent below 10; inactive means the rest.
# Tests used:
# Test in all cases: NCI-60 one-dose screen, 48 h (100 = growth as untreated, 0 = no growth, -100 = all killed)
# Conditions in all cases: 10 µM unless noted
# [1] = system: DU-145 prostate
# [2] = system: K-562 leukemia
# [3] = system: MALME-3M melanoma
# [4] = system: MDA-MB-231 breast
# [5] = system: RXF 393 renal
# [6] = system: SF-268 CNS
# [7] = system: SF-295 CNS
# [8] = system: UACC-257 melanoma
# [9] = system: M14 melanoma
# [10] = system: HCT-15 colon
# [11] = system: HT29 colon
# [12] = system: SNB-75 CNS
# [13] = system: SNB-19 CNS
# [14] = system: U251 CNS
# [15] = system: PC-3 prostate
# [16] = system: SK-MEL-5 melanoma
# [17] = system: UACC-62 melanoma
# [18] = system: LOX IMVI melanoma
# [19] = system: SK-MEL-28 melanoma
SMILES,growth [1],growth [2],growth [3],growth [4],growth [5],growth [6],growth [7],growth [8],growth [9],growth [10],growth [11],growth [12],growth [13],growth [14],growth [15],growth [16],growth [17],growth [18],growth [19]
COc1ccc2nc3cc(Cl)ccc3c(N3CCN(c4nccc(Nc5ccccc5)n4)CC3)c2c1,75.2%,41.5%,110%,70.2%,35%,61.3%,78.3%,82.2%,60.8%,33.8%,54%,52.8%,85.2%,58.5%,55.9%,80.4%,78.9%,44.3%,83.5%
COc1ccc(C(=O)/C=C/c2c(Cl)c3c(c(OC)c2Cl)OCC(=O)N3)cc1,18.7%,3.42% (active),66.8%,34.9%,36.3%,29.9%,32.1%,50%,17.7%,20.1%,7.82% (active),37%,59.6%,17%,52.1%,21.2%,46.7%,-36.1% (active),48.2%
COc1cc(OC)c(/C=C/C(=O)c2c(OC)cc(OC)cc2OC)c(OC)c1,25.1%,8.98% (active),60.6%,39.1%,-14.7% (active),22.1%,6.33% (active),52.2%,-33.5% (active),26%,3.25% (active),13.7%,32.8%,14.5%,42.8%,1.55% (active),7.8% (active),10.8%,21.9%
CCCCCCCCCC(=O)Oc1ccc(/C(=C(/C)c2ccccc2)c2ccc(OCCN3CCCC3)cc2)cc1,55.9%,-12.4% (active),-62% (active),-5.4% (active),-32.4% (active),38.7%,-75.1% (active),-51.9% (active),-57.8% (active),-13.4% (active),-35.5% (active),-11.6% (active),6.86% (active),-34.3% (active),15.8%,-98.5% (active),-69% (active),-72.1% (active),-77.9% (active)
C/C(=C(/c1ccc(O)cc1)c1ccc(OCCN(C)C)cc1)c1ccccc1,98.1%,36.6%,79.9%,85.2%,69.3%,83.3%,98.1%,78.1%,65.1%,73.9%,22.1%,53.4%,96.1%,70.5%,80.3%,75.1%,36.8%,82.8%,45.3%
Cn1c(=O)c2[nH]c(C(O)C(O)C(O)C(O)CO)nc2n(C)c1=O (centres undefined),109%,95.1%,97%,101%,115%,106%,103%,93.6%,105%,106%,99.6%,92.6%,97.3%,100%,93.2%,104%,99.7%,102%,100%
Nc1ccc2c(c1)C(=O)NC2=O,110%,100%,90.5%,101%,115%,92.5%,101%,98.6%,99.4%,98.5%,90.7%,75.8%,93.5%,96%,121%,105%,89.7%,97.8%,99.8%
C[C@@]1(N2C(=O)OC[C@@H]2c2ccccc2)C(=O)N([C@H](CC(=O)N2CCC(N3CCCCC3)CC2)C(=O)NCc2cccc(C(F)(F)F)c2)[C@@H]1/C=C/c1ccccc1,63.5%,-40.6% (active),-69.5% (active),31%,61%,63.2%,100%,-72.1% (active),-54.3% (active),19%,-3.04% (active),66.3%,74.1%,38.4%,52.8%,-93% (active),24.6%,-50.1% (active),-45.2% (active)
O=C(CN1CCN(c2cc3c(cc2F)c(=O)c(C(=O)O)cn3C2CC2)CC1)Nc1nc(-c2ccccc2)cs1,79.7%,64.5%,89.8%,95.5%,78.2%,83.9%,69.9%,65.2%,76%,82.4%,72.7%,69.6%,86.8%,43.8%,64.7%,78.9%,78.8%,36.5%,87.5%
CC/C(=C(\c1ccc(O)cc1)c1ccc(OCCN(C)CCN(C)C(=O)CCCCC(=O)c2c(C)[nH]c(/C=C3\N=C(c4ccc[nH]4)C=C3OC)c2C)cc1)c1ccccc1,65.8%,42.9%,116%,35.1%,83%,75.9%,89.2%,99.8%,39.7%,60%,29.3%,105%,114%,72%,61.2%,77.8%,95.4%,44.9%,89.7%
COC(/C=C/c1ccc([N+](=O)[O-])cc1)OC,119%,105%,109%,91.2%,87.5%,106%,106%,90.8%,77.2%,116%,94.7%,85.9%,91.2%,74.5%,95.1%,98.3%,89.9%,8.46% (active),93.5%
O=C1c2cc3c(cc2-c2c1c1cc(Cl)c(Cl)cc1c(=O)n2CCCn1ccnc1)OCO3,8.73% (active),16.3%,23.2%,41.4%,3.03% (active),17.7%,-17.4% (active),-17.1% (active),-11.1% (active),13%,-8.33% (active),9.95% (active),13.4%,-9.41% (active),25.3%,-9.98% (active),-38.1% (active),-53.6% (active),44.3%
Cc1cc(OCc2ccc(C(F)(F)F)cc2)c2c(c1)C(=O)C=C(NCCN1CCCC1)C2=O,76.2%,-8.28% (active),-45.4% (active),74.7%,53.6%,69%,64.1%,-92.4% (active),-84.9% (active),31.2%,9.81% (active),76.4%,79.8%,22.3%,66%,-35.7% (active),86.8%,-52.9% (active),-84.1% (active)
COCCCNc1nc(NC(=O)c2ccc(F)cc2C)cc(-c2cccnc2)n1,110%,104%,107%,81.1%,99.5%,104%,104%,84.1%,103%,109%,105%,91.7%,89.9%,87.6%,95.9%,104%,85.7%,112%,107%
CNCCCn1c2c(c3ccc([N+](=O)[O-])cc3c1=O)C(=O)c1cc(OC)cnc1-2,0.657% (active),-28.9% (active),-69.2% (active),-51.9% (active),-90.5% (active),0.163% (active),-13.2% (active),-23.1% (active),-13.1% (active),-27.5% (active),-19.2% (active),-26.5% (active),2.67% (active),-61.1% (active),2.02% (active),-98.8% (active),-77.1% (active),-89% (active),-67% (active)
COc1ccc2nc3cc(Cl)ccc3c(N3CCN(c4nccc(NCc5ccccc5)n4)CC3)c2c1,78.7%,33%,113%,67.5%,42.2%,72.3%,81.6%,88%,96.3%,47.5%,52.7%,69.2%,96%,69%,78.7%,84%,85.2%,31.3%,80.7%
